# Screens deposited in PubChem by several laboratories.
# Shown are actives, neighbours in structure and some others; about 6.7% of the full set was active somewhere.
# GDH-TPI counter – inhibits GDH-TPI coupling enzymes, artifact for Mtb FBA screen; 360,000 tested, 1.2% active; inhibition, % at 4.8 µM; AID 588335; GDH-TPI coupled enzyme counterscreen, NADH absorbance; in the data active means inhibition above about 30%;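 further: 0% = DMSO wells and 100% = wells lacking the enzyme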
# Anthrax LF prot – blocks Bacillus anthracis lethal factor protease; P15917; multiplex microsphere protease cleavage assay, LF; inhibition, % at 10 µM; 360,000 tested, 0.12% active; further: plate controls were buffer without enzyme for full effect and enzyme alone for no effect
# Bead autofluor – counter-screen for toxin protease inhibitors: compound fluorescence; compound autofluorescence counterscreen, microsphere flow cytometry; stronger effect = higher value; fluorescence intensity (no concentration beside the values); 360,000 tested, 3.1% active; in the data active means fluorescence intensity above about 16000; inconclusive means no clear call, values can overlap the other calls
# BoNT A protease – BoNT A light chain protease inhibition; 360,000 tested, 0.17% active; inhibition, % at 10 µM; multiplex microsphere protease substrate cleavage, flow cytometry; further: plate controls were buffer without enzyme for full effect and enzyme alone for no effect
# Mtb FBA inh – inhibitors of M. tuberculosis fructose-bisphosphate aldolase | purified M. tuberculosis FBA, fluorescence read-out | P9WQA3 | 360,000 tested, 2.3% active | inhibition, % at 1 µM; in the data active means inhibition above about 27%;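 further: 0% = vehicle and 100% = reference inhibitor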
# Target sequence (P9WQA3 whole entry, looked up): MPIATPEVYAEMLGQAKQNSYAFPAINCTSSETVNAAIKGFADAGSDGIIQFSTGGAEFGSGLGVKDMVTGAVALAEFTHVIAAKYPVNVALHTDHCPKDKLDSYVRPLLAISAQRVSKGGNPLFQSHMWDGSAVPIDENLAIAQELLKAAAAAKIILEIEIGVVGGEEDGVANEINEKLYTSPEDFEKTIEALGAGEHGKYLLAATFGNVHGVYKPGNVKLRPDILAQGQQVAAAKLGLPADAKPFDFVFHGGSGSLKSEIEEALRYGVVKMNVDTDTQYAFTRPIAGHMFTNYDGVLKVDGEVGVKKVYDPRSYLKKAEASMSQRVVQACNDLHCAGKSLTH
# BoNT F protease – BoNT F light chain protease inhibition. Multiplex microsphere protease cleavage assay, flow cytometry. inhibition, % at 10 µM. 360,000 tested, 0.22% active. AID 588497; in the data active means inhibition above about 35%, passing the limit was not always enough; inconclusive means no clear call, values can overlap the other calls; further: plate controls were buffer without enzyme for full effect and enzyme alone for no effect
# The depositor's hits bear a star; ? = inconclusive; . = no result given; + = active, no number. Unless noted, no stated cut-off is given here; in the data, active means inhibition above about 30%; inconclusive means no clear call, values can overlap the other calls; inactive means below that.
SMILES,GDH-TPI counter,Anthrax LF prot,Bead autofluor,BoNT A protease,Mtb FBA inh,BoNT F protease
C/C(=N\Nc1nc(C)cc(C)n1)c1ccc(C)o1,32*,-4,6189,-1,0,-11
NC1=NC2(CCCCC2)N=C(Nc2ccc(F)cc2F)N1,-11,0,24883*,-4,-1,-1
COc1cc(/C=C(\C#N)c2nc3ccccc3[nH]2)ccc1Oc1ccc([N+](=O)[O-])cn1,32*,-6,9074,0,3,-2
COc1ccc(C(=O)NCCc2ccccc2)cc1OC,4,-13,3910,-12,2,-3
CC(C)C(OC(=O)C1CCCO1)C(=O)NC1CCCC1 (stereo not drawn),-2,-3,18597*,2,-1,1
CN(C)c1ccc(-c2noc(C3CCN(S(=O)(=O)c4cccc(Cl)c4)CC3)n2)cc1,6,-6,17481*,?,2,-11
O=C1/C(=C/c2ccc(O)cc2)SC(=S)N1CC1CCCO1 (stereo not drawn),7,-7,5148,2,-21,5
CC1CC(=O)N(CC(=O)Nc2ccc3c(c2)OCCO3)c2ccccc2S1 (stereo not drawn),6,-1,16421*,0,3,2
Cc1ccc(CN(c2ccc(C(=O)Nc3ccc4c(c3)OCO4)cc2)S(C)(=O)=O)cc1,14,-1,15731,2,4,-2
O=C(N/N=C\C=C\c1ccc2c(c1)OCO2)C1COc2ccccc2O1 (stereo not drawn),40*,-2,2830,0,4,-1
CCOC(=O)c1c(C)n(C)c2ccc(O)c(S(=O)(=O)c3ccccc3)c12,-1,-1,24053*,-2,2,-2
CC1(C)CC(=O)C(C=NCCN2CCN(CC(=O)Nc3ccc(F)cc3)CC2)=C(O)C1,-3,1,6043,1,-1,-7
CCOC(=O)Cn1c(=O)n(Cc2ccc(C)cc2)c(=O)c2cccnc21,10,9,3405,-1,-1,-1
Cc1cc(Nc2ccc(Cl)cc2)nc(N)n1,-12,-4,21661*,1,-1,0
Cn1c(=O)oc2cc(S(=O)(=O)N3CCC(C(=O)N4CCN(c5ccc(F)cc5)CC4)CC3)ccc21,-8,0,5509,2,2,3
CCCCCCCNC(=O)C1(CC2CC(c3ccc(Cl)cc3)=NO2)CCN(C(=O)c2ccccc2)CC1 (stereo not drawn),8,-5,4244,-1,0,10
O=C(NN1C(=O)c2cc(Br)ccc2NC1c1ccccc1Cl)c1ccncc1 (stereo not drawn),1,1,2016,1,-3,2
CCC1OC23CCCCC2C(C#N)(C(=N)O3)C1(C#N)C#N (stereo not drawn),13,1,2420,0,58*,4
Cc1cccc(C2=NN(c3ccccc3)[C@H](CO)[C@H]2c2ccccc2)c1,-9,-4,3945,0,59*,2
NC(=O)c1ccc(-n2c(CCC(=O)O)ccc2-c2cccs2)cc1,8,-2,2948,0,-3,-5
CCC(CC)COC(=O)C1=C(C)NC(=O)NC1c1ccc(N(C)C)cc1 (stereo not drawn),-2,7,2866,-2,184*,0
CC1=C(C(=O)Nc2cc(C)ccc2C)C(c2cccs2)NC(=S)N1 (stereo not drawn),-6,0,21275*,-5,-4,-6
Cc1ccc(-c2nn(CC(=O)NCc3ccco3)c(=O)c3ccccc23)cc1,-2,-11,3167,-1,3,5
O=C(O)c1ccc(N2C(=O)c3cccc4cccc(c34)C2=O)cc1,38*,.,.,.,11,.
CC(C)(C)NC(=O)CN(CC1CCCO1)C(=O)CNS(=O)(=O)c1ccc(F)cc1 (stereo not drawn),0,2,3968,-4,-2,-17
SMILES,GDH-TPI counter,Anthrax LF prot,Bead autofluor,BoNT A protease,Mtb FBA inh,BoNT F protease
O=C(O)c1c(Cl)c(Cl)c(Cl)c(Cl)c1C(=O)N1CCCCCC1,1,-4,4486,0,1,-4
O=C(c1ccccc1OCc1ccccc1Br)N1CCN(c2ncccn2)CC1,8,-1,16398*,-1,2,-5
COc1ccc(C2C(C(=O)Nc3cccnc3)=C(C)Nc3nc(-c4cccs4)nn32)cc1OC (stereo not drawn),-9,-2,6093,0,3,2
CCN(CC)c1c2c(c(C#N)c3nc4ccccc4n13)CCC2,10,-3,16264*,-1,1,-1
COc1cc(C(=O)Nc2ccc3c(c2)OCCO3)c(-n2cnnn2)cc1OC,2,-2,22353*,0,3,-1
O=C(O)CCC(=O)CCC(=O)c1ccccc1,-2,-2,23543*,?,-3,-3
Cc1cc(Cl)ccc1NC(=O)Nc1c(C)n(-c2ccccc2)c(=O)n1C,2,0,22798*,0,2,-1
Nc1nc2nccc(-c3ccc(Cl)cc3)n2n1,34*,0,5033,0,+,-28
O=C(O)CNC(=S)N(Cc1ccco1)Cc1ccccc1Cl,2,-2,2708,0,2,2
CC1CCCC(C)N1C(=O)CN1c2cccc3cccc(c23)S1(=O)=O (stereo not drawn),7,-1,6743,-4,9,-9
COc1ccc(NS(=O)(=O)c2ccc(S(=O)(=O)N3CCCC3)cc2)cc1,2,-13,2502,0,4,4
COc1cccc(/C=N/Nc2ncnc3scc(-c4ccccc4)c23)c1OC,41*,0,21674*,2,5,-2
Cc1cc(=O)oc2cc(O)cc(O)c12,6,-7,5129,0,196*,-1
Cc1ccc2nc(SCC(=O)NC3CCCCC3)nc(=O)n2c1,24,.,.,.,8,.
O=C(Nc1cc(Cl)cc(Cl)c1)C1CCC(=O)N1Cc1ccccc1Cl (stereo not drawn),3,-6,21909*,3,-2,2
CC1(C)Cc2ccccc2-c2nc(NCCO)n(-c3ccccc3)c(=O)c21,18,-2,4936,0,173*,-3
N#CCSc1nnc(-c2ccc(S(=O)(=O)N3CCOCC3)cc2)n1CC1CCCO1 (stereo not drawn),8,-6,22267*,?,2,-6
Cc1cccc2cc(C(c3nnnn3CC3CCCO3)N3CCOCC3)c(=O)[nH]c12 (stereo not drawn),14,-7,18150*,?,3,8
O=C(Nc1ccccc1C(=O)NC1CCCCC1)c1ccco1,-4,0,2798,0,1,0
CN=C(Nc1cc(C)nn1-c1ccccc1)c1ccccc1F,14,-1,23781*,-2,1,-3
O=C(Nc1ccc2c(c1)OCCO2)C1CCN(c2nnnn2-c2ccccc2)CC1,1,1,16234*,1,3,3
COc1ccc(CNC(=O)CC2C[C@H](C(=O)N(C(C)C)C(C)C)[C@@]3(C)c4[nH]c5ccccc5c4CCN3C2=O)cc1OC (stereo partly drawn),7,-1,3980,-1,-2,-6
CSc1cccc(NC(=S)N(CCN(C)C)C(C)c2ccccn2)c1 (stereo not drawn),1,-1,3348,0,2,4
COC(=O)c1cc2sccc2n1Cc1ccc(C)cc1,-4,0,24673*,-2,3,-3
COc1ccc(/C=C(/NC(=O)c2ccccc2)C(=O)N/N=C/c2ccncc2)c(OC)c1,29,-2,2599,-1,2,-4
Cc1cccc(NC(=O)c2ccc(OCc3c(C)noc3C)cc2)c1,2,-7,3835,0,-1,-2
